In PubChem BioAssay AID504373 (National Center for Advancing Translational Sciences (NCATS), 2011):
Several values for one entry are separate records, joined by “and”; a condition that tells them apart may be missing. Identical values can stand only once. Records with an inconclusive call do not appear. A structure can be active in one record and inactive in another. Activity calls are given as the source filed them.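 How the source made its calls: active means fewer circulating green fluorescent tagged thrombocytes in treated fish, with no visible harm to the embryos; inconclusive means compound visibly harmful to the embryos; inactive means no drop in circulating tagged thrombocytes.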

Experiment: qHTS Assay for Compounds Blocking the Interaction Between CBF-beta and RUNX1 for the Treatment of Acute Myeloid Leukemia: Zebrafish assay for Hematopoiesis, SAR for Probe
Details: GFP-cd41 zebrafish embryos, microscopy, 5 days, at 10 uM, stronger effect = lower value
From the text: NIH Chemical Genomics Center [NCGC] NIH Molecular Libraries Probe Production centers Network [MLPCN] MLPCN Grant: X01MH083259-01 Assay Submitter (PI): Paul Liu NCGC Assay Overview: Core Binding Factor (CBF) abnormalities are associated with 20-25% of all acute myeloid leukemias (AML), of which 5-10% are further sub classified as acute myelomonocytic leukemia with eosinophilia, also known as M4Eo in the FAB classification scheme. This subtype of leukemia is usually associated with chromosome 16 inversion (p13:q22). Chromosome 16 inversion results in formation of the fusion oncogene CBFB-MYH11, which encodes the fusion protein CBF-beta-SMMHC. […] It has been hypothesized that the interference of CBF-beta and RUNX1 binding could have therapeutic implications for patients with CBF mediated leukemias. We developed a CBF-beta and RUNX1 binding assay in AlphaScreenTM format and optimized it for high throughput screening to search for inhibitors. The goal of this project is to screen MLPCN's compound collection (MLSMR) for identifying the inhibitors of the interaction between CBF-beta and RUNX1 proteins as research probes. If these probes work well in the animal models, the ultimate goal of this project is to development a new drug treatment for this disease. […] These fish contain a genomic modulation where GFP has been fused to cd41, a marker for thrombocytes, and thus circulating thrombocytes can be easily imaged in anesthetized fish.
Assay protocol: GFP-cd41 zebrafish were kindly provided by the Liu lab. Zebrafish embryos were incubated with compound (<0.1% DMSO final) at 48 hours post fertilization, for 5 days. Embryos were manually scored under a microscope with GFP illumination for circulating GFP-tagged thrombocytes. Keywords: MLSMR, MLPCN, NIH Roadmap, qHTS, NCGC, Core binding factor, CBF, CBF-beta, Acute myeloid leukemia

SMILES | fish with circulating GFP thrombocytes
NCCCC(=O)Nc1ccc(Cl)cc1C(=O)c1ccc[nH]1 | 93.3%
CN(C)CC(=O)Nc1ccc(Cl)cc1C(=O)c1ccc[nH]1 | 70%

Same assay, conditions: GFP-cd41 zebrafish embryos, microscopy, 5 days, at 25 µM, stronger effect = lower value

SMILES | fish with circulating GFP thrombocytes
CC(=O)Nc1ccc(Cl)cc1C(=O)c1ccc[nH]1 | 70.8% (active) and 100% (inactive)
CNCc1nc(-c2ccc[nH]2)c2cc(Cl)ccc2n1 | 100% (inactive)
N[C@@H](CC(=O)O)C(=O)Nc1ccc(Cl)cc1C(=O)c1ccc[nH]1 | 100% (inactive)
Nc1ccc(Cl)cc1C(=O)c1ccc[nH]1 | 83.3% (active)
CCC(=O)Nc1ccc(Cl)cc1C(=O)c1ccc[nH]1 | 100% (inactive)
CC(C)[C@H](N)C(=O)Nc1ccc(Cl)cc1C(=O)c1ccc[nH]1 | 100% (inactive)
NCCCC[C@H](N)C(=O)Nc1ccc(Cl)cc1C(=O)c1ccc[nH]1 | 100% (inactive)
NCCCC(=O)Nc1ccc(Cl)cc1C(=O)c1ccc[nH]1 | 100% (inactive)
NC(N)=NCCC[C@H](N)C(=O)Nc1ccc(Cl)cc1C(=O)c1ccc[nH]1 | 100% (inactive)
NCC(=O)Nc1ccc(Cl)cc1C(=O)c1ccc[nH]1 | 100% (inactive)
N[C@H](C(=O)Nc1ccc(Cl)cc1C(=O)c1ccc[nH]1)c1ccccc1 | 100% (inactive)
C[C@@H](N)C(=O)Nc1ccc(Cl)cc1C(=O)c1ccc[nH]1 | 100% (inactive)
N[C@H](Cc1ccccc1)C(=O)Nc1ccc(Cl)cc1C(=O)c1ccc[nH]1 | 100% (inactive)
N[C@@H](CCC(=O)O)C(=O)Nc1ccc(Cl)cc1C(=O)c1ccc[nH]1 | 100% (inactive)
CN(C)CC(=O)Nc1ccc(Cl)cc1C(=O)c1ccc[nH]1 | 59.4% (active)
CC(C)(N)C(=O)Nc1ccc(Cl)cc1C(=O)c1ccc[nH]1 | 100% (inactive)
CNCC(=O)Nc1ccc(Cl)cc1C(=O)c1ccc[nH]1 | 100% (inactive)
N[C@@H](Cc1ccccc1)C(=O)Nc1ccc(Cl)cc1C(=O)c1ccc[nH]1 | 100% (inactive)
NC(=O)C[C@H](N)C(=O)Nc1ccc(Cl)cc1C(=O)c1ccc[nH]1 | 100% (inactive)
O=C(c1ccc[nH]1)c1cc(Cl)ccc1NC(=O)[C@@H]1CCCN1 | 100% (inactive)
NCCC(=O)Nc1ccc(Cl)cc1C(=O)c1ccc[nH]1 | 100% (inactive)
C[C@H](N)C(=O)Nc1ccc(Cl)cc1C(=O)c1ccc[nH]1 | 100% (inactive)

Same assay, conditions: GFP-cd41 zebrafish embryos, microscopy, 5 days, at 50 uM, stronger effect = lower value

SMILES | fish with circulating GFP thrombocytes
CC(=O)Nc1ccc(Cl)cc1C(=O)c1ccc[nH]1 | 66.7%
Nc1ccc(Cl)cc1C(=O)c1ccc[nH]1 | 70.8%
